Only some compounds are listed: those with a hit (about 1.1% of all), similar ones and a draw of the others.
HIF activator: HIF pathway transcriptional activation | U2OS HRE-luciferase reporter, luminescence; normalized: DMSO 0%, desferrioxamine 100% | 300,000 compounds, 0.32% hits | activation, % at 7.5 µM (by protocol);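 active = mean activation of at least 10% of the iron chelator positive control signal, with at least half of replicates also reaching 10%; inconclusive = mean and replicate majority disagree about reaching 10%; inactive = mean and most replicates under 10%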
TNF necrop inh: blocks TNF-alpha induced death of Jurkat FADD-/- cells; activation (protection from cell death), % at 10 µM; Jurkat FADD-/- TNF necroptosis rescue, ATP luminescence, 24 h; 0 = TNF only, 100 = no-TNF cells; 220,000 compounds, 0.068% hits;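 active = activation, meaning protection from cell death, of at least 50% relative to plate controls; inactive = activation below 50%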;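 also: necroptosis triggered by 40 ng/mL TNF-alpha added together with compound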
L929 necroptosis: L929 zVAD cell death inhibition. L929 zVAD necroptosis rescue, ATP luminescence, 24 h; with zVAD 60 µM. viability rescue, % at 10 µM. 220,000 compounds, 0.38% hits;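 active = activation, scaled between plate controls, above about 75%, limit read from the data; inactive = activation under that limit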;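 also: 0% = zVAD with DMSO and 100% = DMSO alone without zVAD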
Calb FLC: C. albicans growth modulation with fluconazole | C. albicans CaCi-2 (fluconazole-resistant clinical isolate) + fluconazole, Alamar Blue growth, 48 h | growth inhibition, % (test concentration not listed) | 300,000 compounds, 0.57% hits;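 active = growth inhibition above about 58% in most replicates, limit read from the data, passing the limit was not always enough; inconclusive = exactly half the replicates above a set limit; inactive = most replicates below a set limit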;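 also: all wells also contain fluconazole at 8 µg/ml as a sub-toxic cotreatment; 0% = median of DMSO wells and 100% = median of geldanamycin control wells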
The depositor's hits bear a star; u = inconclusive; x = no result given.

SMILES	HIF activator	TNF necrop inh	L929 necroptosis	Calb FLC
O=C(NCCCc1ccccc1)Nc1cccc(Cl)c1	0.9	3.8	3.7	106.8*
CC(C)CCNC(=O)c1cn(C)c2ccc(S(=O)(=O)N3CCCC3)cc2c1=O	2.6	x	x	4.6
COc1ccccc1CCC(=O)Nc1ccc(S(=O)(=O)Nc2nccs2)cc1	-0.3	x	x	-7.1
Cn1c(N2CCOCC2)c(/C=N/OC(=O)c2ccc(F)cc2)c2ccccc21	0.2	-11.4	0.0	94.3*
O=c1[nH]c(=S)[nH]nc1Cc1ccc(Cl)c(Cl)c1	2.1	x	x	90.7*
Cc1ccc(C(=O)Nc2ccc(N3CCN(C)CC3)cc2)c(Cl)c1	3.8	x	x	7.4
CCCCCCSc1cc(-c2nc3ccc(C)cn3c2NCc2ccccc2)ccc1OC	-0.6	x	x	-2.1
Nc1ccc(C(=O)c2cccs2)cc1[N+](=O)[O-]	0.2	-2.3	0.9	125.7*
CC1CC(C)CN(S(=O)(=O)c2ccc3c(c2)oc(=O)n3CC(=O)NCCCOC(C)C)C1 (centres undefined)	31.4*	x	x	1.8
CC(C)CN(CCNC(=O)c1cn(C)c2ccc(S(=O)(=O)N3CCCC3)cc2c1=O)CC(C)C	183.9*	x	x	15.9
CCOc1ccc2nc(NC(=O)C(NS(=O)(=O)c3cccs3)C(C)C)sc2c1 (centres undefined)	-0.5	-2.0	1.2	-10.3
COc1ccccc1-n1cnc2cc(NC(=O)c3ccco3)ccc21	3.3	-11.8	8.2	0.6
COC(=O)c1sccc1S(=O)(=O)N1CCCC(N(C)CCc2ccccn2)C1 (centres undefined)	0.0	x	x	1.8
COCC(=O)Nc1nc2n(n1)C(c1ccc(Cl)cc1)CC(c1ccc(OC)cc1)N2 (centres undefined)	-1.4	0.9	0.0	-4.3
COc1ccc(CCNC(=O)c2cc(-c3cccs3)on2)cc1OC	16.0*	-12.4	8.1	52.1
O=C(Oc1c(CN2CCOCC2)cc(Cl)c2cccnc12)c1ccccc1F	3.5	-10.6	6.6	102.0*
O=[N+]([O-])c1cc(Cl)cc(/C=N\Nc2ccccn2)c1O	20.8*	-20.7	73.6	-0.8
Cn1c(SCC(=O)Nc2nccs2)nnc1-c1ccccn1	-0.1	x	x	2.4
Cc1cc(C)c2nc(NNC(=O)c3cc(-c4cccs4)nc4ccccc34)sc2c1	0.5	-7.7	x	82.5*
Cc1nnc(NC(=O)CSc2ncnc3c2cnn3-c2ccccc2C)s1	-0.5	3.7	0.2	84.6*
COc1ccc(S(=O)(=O)N2CCOC2CNC(=O)C(=O)NCC(C)C)cc1 (centres undefined)	-0.1	x	x	-3.9
CCOC(=O)c1c(C)[nH]c(C=Nc2ccccc2)c1O	1.0	-1.7	0.1	-2.5
COc1cc(OC)c(NC(=S)NCc2ccccc2)cc1Cl	x	-12.0	-1.3	125.5*
Cc1ccc(SCC(=O)Nc2cc([N+](=O)[O-])ccc2O)cc1	-0.1	-1.6	-0.2	86.7*
Cc1nc2ccccc2c(=O)n1/N=C/c1ccc2ccccc2c1O	10.8*	-4.6	0.3	-1.9
SMILES	HIF activator	TNF necrop inh	L929 necroptosis	Calb FLC
O=C(NCc1ccccn1)C(=O)Nc1cc2c3c(c1)CC(=O)N3CCC2	0.6	x	x	2.2
O=C(NC(=S)N1CCOCC1)c1ccc(F)cc1	0.2	x	x	0.9
O=C(COc1ccc2c(c1)CCC2)NCc1cccc(Cl)c1	-1.3	-2.4	0.8	71.5*
CC(C)CC(=O)NCc1ccc2[nH]c3c(c2c1)CCCC3	-3.0	1.9	2.7	119.0*
COc1ccc(OC)c(NC(=O)CCC(=O)N(Cc2ccc(OC)c(OC)c2)c2nccs2)c1	0.0	0.9	5.8	-2.7
COc1ccc(Cn2c(=O)[nH]c3cc(C(=O)NCCCN4CCCCCC4)ccc3c2=O)cc1	0.4	-1.3	2.3	-0.5
O=C(CCNC(=O)c1ccc(Br)cc1)OCc1ccccc1Cl	-0.1	x	x	2.6
Cc1ccc(-c2n[nH]c(=S)n2/N=C/c2cccs2)cc1	-0.3	0.7	1.9	-3.0
O=C(N/N=C\c1c(O)ccc2ccccc12)c1cncc(Br)c1	26.4*	x	x	82.5*
NC(=O)c1ccc(-n2nnnc2SCC(=O)Nc2ccc(N3CCOCC3)c(Cl)c2)cc1	-0.2	-0.1	-0.4	24.0
CCOc1ccc(-n2c(C)cc(C(=O)CCl)c2C)cc1	5.4	-11.8	-1.3	90.7*
O=c1nc(N/N=C/c2ccccn2)cn[nH]1	7.5	-11.4	64.3	106.3*
CCN(CC)S(=O)(=O)c1ccc(N/N=C(\C)c2ccc(OC)cc2O)nc1	9.6*	-11.4	49.7	91.3*
O=C1CCC(=O)N1c1ccc(S(=O)(=O)Nc2cccc(Br)c2)cc1	0.1	x	x	0.0
CNS(=O)(=O)c1cccc(C(=O)Nc2cccc(Cl)c2)c1	1.6	1.5	1.2	9.2
Cn1nc(N)c2c(-c3ccccc3)c(C#N)c(N)nc21	0.2	3.0	5.5	-5.4
COC(CNC(=O)c1c[nH]c2ccc(S(=O)(=O)N(C)c3ccc(F)cc3)cc2c1=O)OC	0.3	x	x	36.3
O=C(N/N=C/c1ccc(O)c2ncccc12)c1cccc(Br)c1	2.4	-14.4	11.8	116.0*
CNC[C@H](Cc1ccccc1)NC[C@@H](Cc1cccc2ccccc12)NCCc1ccc(C)cc1	0.7	x	x	110.5*
CC1(C)CC(=O)C(CC2C(=O)CC(C)(C)CC2=O)C(=O)C1	54.4*	1.6	0.2	-5.9
O=C(Nc1ccccc1Cl)C1CCCN1C(=O)OCc1ccccc1 (centres undefined)	0.4	x	x	4.0
COc1cccc(C(=O)NNC(=O)c2ccccc2)c1	0.8	x	x	3.2
COc1cccc(C(C[N+](=O)[O-])c2c(C)[nH]n(-c3ccccc3)c2=O)c1 (centres undefined)	55.1*	x	x	-19.7
O=C(O)c1ccccc1OCc1nc2ccccc2s1	1.7	x	x	2.2
CC1CC(C)C[N+](=C2C=C(N3CCCC3)CC(C)(C)C2)C1 (centres undefined)	-1.1	-6.6	-1.2	-15.5
SMILES	HIF activator	TNF necrop inh	L929 necroptosis	Calb FLC
O=Nc1c(-c2cccc([N+](=O)[O-])c2)nc2ncccn12	0.4	-24.3	0.2	94.2*
COC(=O)C1=CC(C(=O)c2cccs2)=NN(c2ccc(OC)cc2)C1C(=O)OC (centres undefined)	-0.1	-1.6	1.3	2.6
CC(=O)Nc1ccc(S(=O)(=O)NC(C)c2ccccc2)cc1 (centres undefined)	-0.8	x	x	1.7
COc1ccc(C(=O)NNC(=S)NC(=O)c2ccc(Cl)cc2)cc1	-0.4	x	x	88.1*
CC(C)(C)C(=O)NC(=S)NNC(=O)c1ccc(-c2ccccc2)cc1	0.8	-12.3	26.9	98.2*
O=C(N/N=C/c1cc(Br)ccc1O)c1ccncc1	34.0*	-10.0	2.3	-18.2
CCN(C(=O)c1ccco1)c1nc(-c2ccc(OC)cc2)cs1	1.5	x	x	-1.1
O=c1[nH]c(-c2ccccn2)nc2sc(-c3ccccc3)cc12	72.1*	-6.2	64.2	-20.5
CC1(C)CC(N2CCN(c3ccccc3)CC2)=CC(=[N+]2CCCC2)C1	0.2	-6.7	0.6	93.9*
COC(=O)/C(C#N)=C/c1c(N2CCN(Cc3ccc4c(c3)OCO4)CC2)nc2c(C)cccn2c1=O	410.2*	-3.0	1.0	-3.8
O=C(/C=C/NCc1cccnc1)c1ccc(Br)cc1	0.4	x	x	-0.3
CCc1nnc(NC(=O)CSc2ncc(-c3ccccc3)n2C)s1	-0.1	0.3	-0.1	86.4*
COc1ccc(C)cc1NC(=S)NNC(=O)c1c(Br)cnn1C	0.0	-0.6	1.8	72.4*
